Screening data from PubChem BioAssay.
In the library only some 8.1% were active in any assay of this set; here they are far more common.
KB-3-1 tox: kills parental KB-3-1 adenocarcinoma cells; KB-3-1 viability, CellTiter-Glo ATP luminescence, 72 h; Potency, µM (series often up to 46.1 µM), usual class: cytotoxic; actives 1.4% (n = 400,000); AID 1347075; further: on the % scale 0 is the no-effect control and ±100 the full control effect; nearly all actives have a fitted effect of over 60% in size
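Screening of KB-3-1 cells (DMEM, 10% FBS, phenol-red free) ran from lowest to highest compound concentration; after 72 h at 37 °C viability was read luminescently and curves fitted.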
ELG1 DNA repair: ELG1-dependent DNA repair inhibition. HEK293T ELG1-luciferase reporter, luminescence, 16 h; DNA damage induced by 5-fluorouridine. Potency, µM (titrated, usually from 46.1 µM), for inactives: at the top dose activity change, negative = inhibition, usual class: inhibitors. actives 2.3% (n = 330,000); further: on the % scale 0 is the no-effect control and ±100 the full control effect; nearly all actives have a fitted effect of over 55% in size
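5-Fluorouridine DNA damage + compound/DMSO, 2,000 cells/well, 16 h, 37 °C/5% CO2. ONE-Glo, 30 min RT, luminescence. Readout = decrease in reporter signal.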
MCF10A rerep: induces DNA re-replication in MCF 10a normal breast cells; Potency, µM (titrated, usually from 46.1 µM), without a hit: at the top dose activity, positive = re-replication, usual class: activators; MCF 10A DNA re-replication, Hoechst nuclear intensity, 48 h; actives 2.9% (n = 350,000); further: % of control where 0% means no effect; nearly all actives have a fitted effect of over 50% in size
KB-V1 cytotox: kills drug-selected multidrug resistant KB-V1 cells | Potency, µM (series often up to 46.1 µM), hits mostly cytotoxic | actives 3.4% (n = 400,000) | KB-V1 MDR cells viability, CellTiter-Glo, 72 h; further: on the % scale 0 is the no-effect control and ±100 the full control effect; nearly all actives have a fitted effect of over 60% in size
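qHTS viability screen in drug-selected KB-V1 MDR cells: 72 h compound treatment at 37 degrees C, ATP luminescence end point.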
SW480 rerep: induces DNA re-replication in SW480 colon adenocarcinoma cells; Potency, µM (doses to about 46.1 µM), for the others: at the highest dose re-replication activation, usual class: activators; actives 1.8% (n = 340,000); SW480 DNA re-replication, Hoechst DNA content imaging, 48 h; further: % of control where 0% means no effect; nearly all actives have a fitted effect of over 55% in size
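DNA re-replication was detected as more nuclei of elevated Hoechst intensity after 48 hr exposure to compound (23 nL pinned per well of 250 cells).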
* marks the source's active call; other numbers are inactive results; i = inactive; u = inconclusive; x = no result shown. The call rests on the fitted dose curve; in most records, active means well fitted curve in the direction sought with a large enough effect; inconclusive means small, poorly fitted or top-dose-only effect, or another doubt; inactive means no such curve, though single readings can be large; an effect the other way counts as inactive or inconclusive. Potency means the concentration at half of the fitted maximal effect.

SMILES | KB-3-1 tox | ELG1 DNA repair | MCF10A rerep | KB-V1 cytotox | SW480 rerep
COc1ccccc1CN(C)C(C)C(=O)Nc1cccc(C(C)=O)c1 (stereo unspecified) | i | u | 9.2% | u | -5.5%
Cc1ccc(Cl)c2sc(N3CCN(C(=O)c4ccco4)CC3)nc12 | i | u | u | u | 1.7%
CC(=O)/C(=N\Nc1cccc(Cl)c1)Sc1nnc(-c2ccccc2)n1-c1ccccc1 | i | -18.9% | u | i | 0.9%
C[C@H](CO)N1C[C@H](C)[C@@H](CN(C)S(=O)(=O)c2cccs2)Oc2ccc(NC(=O)Nc3ccccc3)cc2C1=O | i | 23.1µM* | u | i | -9.8%
Cc1cc(/C=N/NC(=O)C(O)(c2ccccc2)c2ccccc2)c(C)n1-c1ccccc1 | i | 9.3% | -8.8% | u | -29.1%
c1cc2c(cc1C1CCCCC1)c1c3n2CCN=C3CCC1 | u | -2.2% | 16.4µM* | u | 20.6µM*
CCCCC(CCc1ccccn1)C(=O)c1ccccc1 (stereo unspecified) | i | x | u | 16.4µM* | -3.3%
Nc1cccc2cnccc12 | i | 0.0% | -2.7% | i | -7.3%
CCOc1ccc(NC(=O)CN2C(=O)CSc3ccc(S(=O)(=O)N4CCOCC4)cc32)cc1 | i | -2.9% | -1.2% | u | -4.7%
Nc1nc2ccccc2n1/N=C/c1ccc(-c2ccccc2)o1 | u | u | u | 20.6µM* | u
O=C(c1sc2ccccc2c1Cl)N(Cc1ccccc1Cl)C1CCS(=O)(=O)C1 (stereo unspecified) | u | -22.7% | 23.0% | 8.2µM* | -2.4%
CCn1c(NCc2cc(Br)ccc2NS(=O)(=O)c2ccc(C)cc2)nc2ccccc21 | u | -10.3% | -3.8% | 18.4µM* | 4.0%
Cn1cnc2c(NCc3ccco3)ncnc21 | i | -9.7% | 35.7% | i | -44.3%
CCC1SC(CC)C(=O)N(CC(=O)NCCc2ccccc2)C1=O (stereo unspecified) | i | -6.9% | -1.8% | i | -1.6%
COc1cccc(NC(=O)COc2ccc(N3CC(C(=O)NCC(C)C)CC3=O)cc2)c1 (stereo unspecified) | i | 6.0% | -0.1% | i | -5.5%
Cc1ccc(S(=O)(=O)c2cc3ccccc3oc2=Nc2ccc3c(c2)OCCO3)cc1 | i | -13.0% | 2.0% | 10.3µM* | -3.1%
Cc1ccc(Nc2nc3ccccc3s2)c(C)c1 | i | u | u | i | -2.1%
O=C(c1ccccc1)N1CCN(C(=O)c2ccc([N+](=O)[O-])cc2)CC1 | u | 12.4% | u | i | -3.9%
Cn1cc(CN2CCCC(C(=O)Nc3cccc(-c4cc5ccccc5[nH]4)c3)C2)cn1 (stereo unspecified) | u | 2.5% | u | i | u
COc1ccc(CN2CCN(S(=O)(=O)c3ccc(NC(C)=O)cc3)CC2)cc1OC | i | -22.9% | u | 20.6µM* | -0.9%
Cc1cccc(S(=O)(=O)c2c(N)n(Cc3ccco3)c3nc4ccccc4nc23)c1 | u | u | u | 18.4µM* | 18.0%
O=C(NC(=S)N1CCN(c2ccc([N+](=O)[O-])cc2)CC1)c1ccccc1F | i | -15.9% | 10.2% | 20.6µM* | -2.5%
CC(C)C[C@H](N)C(=O)N1CCC(C(=O)N[C@H](C(=O)NCc2ccc(F)cc2)C(C)C)CC1 | i | u | 21.9% | i | u
Cc1c(C(=O)N2CCOCC2)sc2ncnc(N3CCc4ccccc4C3)c12 | i | 12.4% | 0.2% | i | 4.1%
COc1ccc(CNC(=O)CN(C)S(=O)(=O)c2ccc3[nH]c4c(c3c2)CCCC4)cc1 | i | x | x | i | x
SMILES | KB-3-1 tox | ELG1 DNA repair | MCF10A rerep | KB-V1 cytotox | SW480 rerep
Cc1nc([N+](=O)[O-])c(Br)n1CC(=O)c1ccc(Cl)cc1 | 18.4µM* | -2.2% | 14.6µM* | u | u
Cc1cc(Nc2ccccc2O)nc(C)n1 | i | x | x | u | x
CC(SC(C)C(=O)NN=Cc1cccc(Cl)c1)C(=O)NN=Cc1cccc(Cl)c1 (stereo unspecified) | u | x | 4.11µM* | u | 9.2µM*
O=C(OCc1ccccc1)N1CCN(C(c2ccnc3ccccc23)c2nnnn2-c2ccc3c(c2)OCCO3)CC1 (stereo unspecified) | 23.1µM* | x | x | u | x
CCOC(=O)N1N=C(CC)CC1(O)C(F)(F)F (stereo unspecified) | i | 10.1% | 17.4% | u | -2.9%
Cc1ccc(Cl)cc1N1CCN(C(=O)CSc2cc(=O)n(C)c3ccccc23)CC1 | i | x | x | i | x
Cc1cc2nc(CCN(C(=S)NCC(C)C)C3CCCC3)[nH]c2cc1C | i | u | 3.4% | 16.4µM* | -1.6%
COc1cc(SC)ccc1C(=O)Nc1ccc(Br)cn1 | u | u | u | 18.4µM* | -1.6%
Cc1ccc(-c2noc(CCC(=O)N3CCCc4ccccc43)n2)cc1 | i | u | 14.3% | 23.1µM* | -2.9%
CN(C)CCCN(C(=O)c1ccc(S(=O)(=O)N(C)C)cc1)c1nc2cc3c(cc2s1)OCO3 | i | 3.0% | 2.2% | i | -7.0%
CC(C)(C)c1ccc(C(=O)Nc2onc3c2CCCC3)cc1 | i | x | x | i | x
Cc1cc(C)c(O)c(-c2cc(C(=O)Nc3ccc(S(=O)(=O)N4CCOCC4)cc3)[nH]n2)c1 | u | 20.6µM* | u | u | u
Cc1ccc(C)c(C2=NNC(=NCc3ccccc3)SC2)c1 | i | u | 23.1µM* | i | u
CN(C)CCCN(C(=O)c1ccc2c(c1)CCCC2)c1nc2ccc(F)cc2s1 | i | 11.0% | u | 4.11µM* | u
O=c1c2ccccc2ccc2ccccc12 | i | 21.8% | 29.2% | u | -14.1%
COc1ccc(C(=O)N=c2sc3c(C)ccc(OC)c3n2C)cc1 | 9.2µM* | u | 8.0% | 5.8µM* | 10.6%
COc1ccc(OC)c(-c2cc(C(=O)Nc3c(C)nn(Cc4ccccc4Cl)c3C)no2)c1 | u | 0.0% | 15.0% | i | 11.2%
Cc1cc(=O)c2c(=O)[nH][nH]c2[nH]1 | i | x | x | i | x
CCN(CC)C(=O)c1sc2nc(-c3ccncc3)[nH]c(=O)c2c1C | i | -1.2% | 5.0% | i | -13.8%
O=C(CCCOc1ccccc1)Nc1nc2ccccc2[nH]1 | i | u | 20.3% | i | 6.7%
COC(=O)C(Cc1cnc(Cl)s1)(C(=O)OC)c1ccc([N+](=O)[O-])cc1 | i | 2.0% | -10.3% | u | -1.4%
CCc1cccc(CC)c1NC(=O)COC(=O)CC1c2ccccc2CCN1S(=O)(=O)c1ccc(F)cc1 (stereo unspecified) | i | u | 12.7% | 18.4µM* | 13.5%
Cc1cccc(-c2nsc(SCC(=O)N3CCCC3)n2)c1 | i | u | 6.1% | 16.4µM* | -4.5%
O=C(O)c1ccc(N/N=C/c2ccc(-c3ccccc3)cc2)cc1 | u | u | 1.3µM* | i | 20.6µM*
Cc1ccc(C(=O)NCC(=O)NCCSc2ccc(Br)cc2)cc1 | i | 0.5% | 1.0% | u | -0.8%
COc1ccc(C2C(C(=O)/C=C/c3ccco3)=C(O)C(=O)N2CCN2CCOCC2)cc1OC (stereo unspecified) | i | 17.3% | 7.6% | u | -24.6%
CCCCCn1c(=N)c(S(=O)(=O)c2ccc(Cl)cc2)cc2c(=O)n3cccc(C)c3nc21 | u | 21.9% | u | 8.2µM* | 11.4%
